# Avidin fluor – avidin bead compound fluorescence profile; Avidin beads, compound fluorescence 488/530 nm, flow cytometry; stronger effect = higher value; fluorescence (KMESF) at 10 µM; actives 0.38% (n = 220,000); in the data active means fluorescence above about 47
# GSH bead fluor – GSH bead compound fluorescence profile; fluorescence (KMESF) at 10 µM; actives 0.25% (n = 190,000); GSH beads flow cytometry, compound fluorescence 488/530 nm; stronger effect = higher value; in the data active means fluorescence above about 89;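 further: glutathione beads carrying GST-tagged Bcl family fusion proteins plus one bare bead set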
# RGS7-Gao reg – modulates binding of RGS7 to human Galphao. binding response (% of control), % at 10 µM. AID 1439. P09471. actives 0.35% (n = 220,000). Multiplexed bead flow cytometry; actives lie on both sides; in the data active means binding response below about 49% or above about 150%; inconclusive means no clear call, values can overlap the other calls; inactive means in between;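 further: fluorescent Galphao held in activated GDP-AlF4 state binding bead-coupled RGS7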
# Target sequence (P09471 whole entry, looked up): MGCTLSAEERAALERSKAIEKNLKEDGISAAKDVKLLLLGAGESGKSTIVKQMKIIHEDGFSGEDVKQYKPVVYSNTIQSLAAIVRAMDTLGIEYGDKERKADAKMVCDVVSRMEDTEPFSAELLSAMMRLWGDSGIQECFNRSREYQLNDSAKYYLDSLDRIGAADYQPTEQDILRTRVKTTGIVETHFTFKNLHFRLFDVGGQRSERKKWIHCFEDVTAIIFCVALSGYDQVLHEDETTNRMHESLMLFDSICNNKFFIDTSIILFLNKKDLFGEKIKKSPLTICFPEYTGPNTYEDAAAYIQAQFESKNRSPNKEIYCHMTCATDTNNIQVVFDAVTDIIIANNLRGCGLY
# RGS16-Gao HTS – modulates binding between human RGS16 and Galphao | O15492+P09471 | bead-based flow cytometry RGS16-Galphao binding, fluorescence; actives lie on both sides | binding response (% of control), % at 10 µM | actives 0.38% (n = 220,000) | AID 1441;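 further: Galphao activated by GDP with aluminum fluoride before binding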
# Target sequence (O15492 whole entry, looked up): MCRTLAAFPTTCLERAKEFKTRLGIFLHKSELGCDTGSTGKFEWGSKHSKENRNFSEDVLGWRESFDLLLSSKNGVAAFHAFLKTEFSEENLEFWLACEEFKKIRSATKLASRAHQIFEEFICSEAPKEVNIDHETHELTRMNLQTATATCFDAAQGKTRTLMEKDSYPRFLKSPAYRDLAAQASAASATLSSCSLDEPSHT
# Target sequence (P09471 whole entry, looked up): as the sequence (P09471 whole entry, looked up) above
# RGS8-Gao reg – modulates binding of RGS8 to human Galphao | P09471 | multiplexed bead flow cytometry; actives lie on both sides | response (percent of control binding), % at 10 µM | actives 0.34% (n = 220,000) | AID 1423; in the data active means response below about 60% or above about 140%; inactive means in between;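 further: Galphao activated as the GDP aluminium fluoride complex binding bead-coupled RGS8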
# RGS4-Gao reg – modulates binding of RGS4 to human Galphao; P09471; Multiplexed bead flow cytometry; actives lie on both sides; binding response (% of control), % at 10 µM; actives 0.33% (n = 220,000); in the data active means binding response below about 49% or above about 150%; inactive means in between;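 further: fluorescent Galphao activated with aluminum fluoride binding bead-coupled RGS4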
# RGS-Gao – modulates binding between human RGS4 and Galphao | shares compounds with RGS16-Gao HTS | multiplexed bead flow cytometry, RGS–Galpha-o binding | RGS4–Galpha-o binding response, % at 10 µM | actives 99% (n = 1,600) | AID 1504;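 further: fluorescently labeled Galpha-o bound to GDP with aluminium fluoride binding biotinylated RGS beads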
# Biotin-avidin – biotin-avidin bead binding disruption counter-screen | shares compounds with RGS16-Gao HTS | streptavidin beads, fluorescein-biotin binding, flow cytometry | inhibition, % at 10 µM | 1,700 tested, under 10 active;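 active means inhibition above 50%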;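 further: median green fluorescence of gated singlet beads compared with DMSO control wells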
# RGS8-Gao confirm – confirmation of regulators of human RGS8-Galphao interaction; shares compounds with RGS16-Gao HTS; bead-based flow cytometry RGS8-Galphao binding, fluorescence; actives lie on both sides; binding response (% of control), % at 10 µM; actives 3% (n = 1,700); AID 1836; in the data active means binding response below about 72% or above about 130%; inactive means in between;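 further: Galphao activated as GDP AlF4 complex before binding bead RGS8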
# RGS7-Gao confirm – confirmation of regulators of human RGS7-Galphao interaction; shares compounds with RGS16-Gao HTS; bead-based flow cytometry RGS7-Galphao binding; actives lie on both sides; response (percent of control binding), % at 10 µM; actives 7.8% (n = 1,700); AID 1837; in the data active means response below about 75% or above about 130%; inactive means in between;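 further: fluorescent Galphao activated with GDP and aluminum fluoride binding bead-coupled RGS7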
# RGS16-Gao single – RGS16-Galphao interaction regulation, single point confirmation | actives 4% (n = 1,700) | response (% of control binding), % at 10 µM | AID 1838 | shares compounds with RGS16-Gao HTS | bead-based flow cytometry, RGS16-Galphao binding; actives lie on both sides; in the data active means response below about 74% or above about 130%; inactive means in between;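 further: Galphao activated as the GDP aluminium fluoride complex binding bead-coupled RGS16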
# RGS4-Gao single – confirmation of regulators of human RGS4-Galphao interaction; actives 4% (n = 1,700); binding response (% of control), % at 10 µM; shares compounds with RGS16-Gao HTS; AID 1840; RGS4-Galphao binding, multiplexed bead flow cytometry; actives lie on both sides; in the data active means binding response below about 74% or above about 130%; inactive means in between
# RGS19-Gao single – confirmation of regulators of human RGS19-Galphao interaction | shares compounds with RGS16-Gao HTS | bead-based flow cytometry RGS19-Galphao binding; actives lie on both sides | response (percent of control binding), % at 10 µM | actives 5% (n = 1,700) | AID 1841; in the data active means response below about 50% or above about 160%; inactive means in between
# A number is an active result; – = inactive; ? = inconclusive; · = no result shown; [ ] = remark or other dose. An excerpt weighted towards active compounds, which were near 1.2% of everything screened. Unless noted, how the calls were made is not given here.
SMILES,Avidin fluor,GSH bead fluor,RGS7-Gao reg,RGS16-Gao HTS,RGS8-Gao reg,RGS4-Gao reg,RGS-Gao,Biotin-avidin,RGS8-Gao confirm,RGS7-Gao confirm,RGS16-Gao single,RGS4-Gao single,RGS19-Gao single
O=C(NCc1cccnc1)C(=O)NCC1OCCN1S(=O)(=O)c1cc(F)ccc1F (stereo unspecified),75,·,?,200.5[activator],–,205.9[activator],·,–,–,–,–,–,–
COc1ccc(/C=C(\C#N)C(=O)NC2CCS(=O)(=O)C2)cc1OC (stereo unspecified),–,–,–,–,–,–,·,·,·,·,·,·,·
CC(C)Cn1c(-c2nn(C)cc2Cl)n[nH]c1=S,–,–,45.2,–,58.6,49.3,·,–,–,–,–,–,–
CCOC(=O)c1sc(-c2ccc(C(F)(F)F)cc2)nc1O,–,·,?,–,–,–,·,·,·,·,·,·,·
CC1(C)CC(=O)C=C(Nc2ccc(F)cc2F)C1,–,–,–,–,–,–,·,·,·,·,·,·,·
Cc1ccc(/C=N/N2CCOCC2)s1,–,–,?,–,–,–,·,·,·,·,·,·,·
O=C(Cn1cnc2c(cnn2-c2ccccc2)c1=O)Nc1ccc(S(=O)(=O)N2CCOCC2)cc1,–,–,–,20.4,–,–,95.0,–,–,–,–,–,189.2[activator]
CCN(CC)CCNc1ccc2nnc(CCNS(=O)(=O)c3ccc(C)cc3)n2n1,–,–,16,11,15,20,·,–,–,67,–,–,–
Cc1nc(C(F)(F)F)ccc1C(=O)N1CCCCC1,–,·,?,5.8,31,3.0,·,–,–,–,–,–,–
CC(C)CNC(=O)c1ccc(COc2ccc(Cl)cc2Cl)o1,–,–,49,–,60,–,52,–,–,–,–,–,–
CCCCC(CC)CNC(=O)c1ncn[nH]1 (stereo unspecified),–,–,–,–,–,–,·,·,·,·,·,·,·
CC(CCc1ccccc1)NC(=O)C1CCN(S(=O)(=O)N2CCOCC2)CC1 (stereo unspecified),–,–,167[activator],–,160[activator],180[activator],·,–,–,–,–,–,–
O=C(CSc1nnc(CNc2ccccc2)o1)N1CCc2ccccc21,–,–,–,–,–,–,·,·,·,·,·,·,·
CC(=O)N1CCc2cc(S(=O)(=O)NC(Cc3ccccc3)C(=O)Nc3cc(C)ccn3)ccc21 (stereo unspecified),–,–,–,–,153.4[activator],–,129.4,–,–,–,–,–,–
CNc1nc(-c2c[nH]c3ccccc23)cs1,93,–,151[activator],202[activator],–,192[activator],·,–,–,–,–,–,–
C/C=C/C=N/Nc1nc(C)cc(=O)[nH]1,–,–,–,–,–,–,·,·,·,·,·,·,·
CCSc1ncnc2sc(C)c(C)c12,–,–,–,–,–,–,·,·,·,·,·,·,·
CC(C(=O)Nc1ccc([N+](=O)[O-])cc1)N1CCN(C/C=C/c2ccccc2)CC1 (stereo unspecified),–,–,–,–,–,–,·,·,·,·,·,·,·
O=C(COc1ccc2ccccc2c1)NCCNC(=O)COc1ccc2ccccc2c1,–,–,–,–,–,–,·,·,·,·,·,·,·
COc1ccc(CCNC(=O)c2ccc(CNS(=O)(=O)c3cc(C)ccc3C)cc2)cc1OC,–,–,–,–,–,–,·,·,·,·,·,·,·
CCCn1c(NCc2c[nH]c3ccccc23)nc2ccccc21,–,–,–,–,143.2[activator],–,104.5,–,–,–,–,–,–
CCOc1ccc(/C=C/C(=O)c2ccccc2)cc1,–,·,?,-3.6,23.1,-8.9,·,–,–,–,–,–,–
COc1cc(C(=O)Nc2ccc(S(=O)(=O)Nc3nccc(C)n3)cc2)c([N+](=O)[O-])cc1OC,–,·,?,–,–,–,·,·,·,·,·,·,·
S=C(NC1CCCCC1)N1CCN(c2ccccn2)CC1,–,–,–,–,–,–,·,·,·,·,·,·,·
C=CCSc1nnc(CC(OC)OC)n1-c1ccccc1,–,–,–,–,–,–,·,·,·,·,·,·,·
SMILES,Avidin fluor,GSH bead fluor,RGS7-Gao reg,RGS16-Gao HTS,RGS8-Gao reg,RGS4-Gao reg,RGS-Gao,Biotin-avidin,RGS8-Gao confirm,RGS7-Gao confirm,RGS16-Gao single,RGS4-Gao single,RGS19-Gao single
CCCc1nnc(NS(=O)(=O)c2ccc(OC)cc2)s1,–,–,–,–,–,–,·,·,·,·,·,·,·
O=C(COC(=O)CCNS(=O)(=O)c1cccc(C(F)(F)F)c1)NC(=O)NC1CCCCC1,–,–,–,–,–,–,·,·,·,·,·,·,·
Cc1nccn1S(=O)(=O)c1ccc(Br)cc1Br,92,–,168[activator],–,–,–,145,·,·,·,·,·,·
CCOC(CNC(=O)c1cccn2c(=O)c3cc(Cl)ccc3nc12)OCC,–,–,48,–,–,–,52,–,–,–,–,–,–
Cc1nn(-c2ccc(F)cc2)c2sc(C(=O)OC3CCOC3=O)cc12 (stereo unspecified),·,–,·,·,·,·,·,–,–,–,–,–,–
Cn1c(SCCCC(=O)c2ccc(F)cc2)nnc1-c1ccncc1,–,–,–,–,–,–,·,·,·,·,·,·,·
O=C1CC(SC(=Nc2ccccc2)Nc2ccccc2)C(=O)N1c1ccc(Cl)cc1 (stereo unspecified),–,–,–,–,–,–,·,·,·,·,·,·,·
CCOC(=O)C1CCCN(C(=O)/C=C/c2ccc(Cl)cc2)C1 (stereo unspecified),–,–,–,–,–,–,·,·,·,·,·,·,·
O=C(CSc1nnc(Cc2ccccc2)o1)N1CCCc2ccccc21,·,–,–,·,–,–,·,–,–,–,–,–,–
COc1ccccc1Nc1nc(N)nc(CN2CCC(C)CC2)n1,–,–,–,–,–,–,·,·,·,·,·,·,·
CSC1=NC(=O)/C(=C\c2cccc3ccccc23)S1,200,–,223[activator],–,–,–,124,–,–,–,–,–,–
COc1ccc(-n2ncc3c(=O)n(CC(=O)Nc4ccc(S(=O)(=O)N5CCOCC5)cc4)cnc32)cc1,–,–,–,–,–,–,·,·,·,·,·,·,·
NC(N)=NC(N)=Nc1ccc(SC(F)(F)F)cc1,–,–,–,16,–,–,101,–,–,–,–,–,–

# Bioassay records: PubChem BioAssay, NMMLSC
